{"source": "paper PMC8384837", "about": "“Expanding the binding specificity for RNA recognition by a PUF domain”", "assay_in_all_cases": "yeast three-hybrid, YBZ-1, SC-Leu-His + 0.5 mM 3-AT, 4 days", "conditions_in_all_cases": "tags: N-Gal4 AD-HA kept; label: inside an RPR1-promoter hybrid RNA with tandem MS2 sites; ssRNA", "key": {"PUM1 PUF domain R5-MHA": {"biological_target": "PUM1 PUF domain R5-MHA (Homo sapiens, UniProt Q14671 828-1176, C1007M;R1008H;Q1011A)", "method_in_brief": "(§1)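 Each repeat of the Pumilio-1 PUF domain was randomized at its three base-contacting residues, and these libraries were co-expressed from a centromeric plasmid with matching RNA elements in strain YBZ-1. After four days on SC-Leu (input) or SC-Leu-His + 0.5 mM 3-AT (selection), the repeat regions were PCR-amplified and Illumina-sequenced. The interaction score compares variant frequency between input and selection as a log change, computed in log2 with a pseudocount of 1 for absent variants.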"}, "PUM1 PUF domain R5-QCS": {"biological_target": "PUM1 PUF domain R5-QCS (Homo sapiens, UniProt Q14671 828-1176, C1007Q;R1008C;Q1011S)", "method_in_brief": "as §1"}, "PUM1 PUF domain R3-EYS": {"biological_target": "PUM1 PUF domain R3-EYS (Homo sapiens, UniProt Q14671 828-1176, C935E;R936Y;Q939S)", "method_in_brief": "as §1"}, "PUM1 PUF domain R1-ARR": {"biological_target": "PUM1 PUF domain R1-ARR (Homo sapiens, UniProt Q14671 828-1176, S863A;Q867R)", "method_in_brief": "as §1"}, "PUM1 PUF domain R7-KFY": {"biological_target": "PUM1 PUF domain R7-KFY (Homo sapiens, UniProt Q14671 828-1176, S1079K;N1080F;E1083Y)", "method_in_brief": "as §1"}, "PUM1 PUF domain R4-GWW": {"biological_target": "PUM1 PUF domain R4-GWW (Homo sapiens, UniProt Q14671 828-1176, N971G;H972W;Q975W)", "method_in_brief": "as §1"}, "PUM1 PUF domain R4-CYP": {"biological_target": "PUM1 PUF domain R4-CYP (Homo sapiens, UniProt Q14671 828-1176, N971C;H972Y;Q975P)", "method_in_brief": "as §1"}, "PUM1 PUF domain R4-SNR": {"biological_target": "PUM1 PUF domain R4-SNR (Homo sapiens, UniProt Q14671 828-1176, N971S;H972N;Q975R)", "method_in_brief": "as §1"}, "PUM1 PUF domain R4-RMR": {"biological_target": "PUM1 PUF domain R4-RMR (Homo sapiens, UniProt Q14671 828-1176, N971R;H972M;Q975R)", "method_in_brief": "as §1"}, "PUM1 PUF domain R4-ARG": {"biological_target": "PUM1 PUF domain R4-ARG (Homo sapiens, UniProt Q14671 828-1176, N971A;H972R;Q975G)", "sequence (Q14671 828-1176 N971A/H972R/Q975G)": "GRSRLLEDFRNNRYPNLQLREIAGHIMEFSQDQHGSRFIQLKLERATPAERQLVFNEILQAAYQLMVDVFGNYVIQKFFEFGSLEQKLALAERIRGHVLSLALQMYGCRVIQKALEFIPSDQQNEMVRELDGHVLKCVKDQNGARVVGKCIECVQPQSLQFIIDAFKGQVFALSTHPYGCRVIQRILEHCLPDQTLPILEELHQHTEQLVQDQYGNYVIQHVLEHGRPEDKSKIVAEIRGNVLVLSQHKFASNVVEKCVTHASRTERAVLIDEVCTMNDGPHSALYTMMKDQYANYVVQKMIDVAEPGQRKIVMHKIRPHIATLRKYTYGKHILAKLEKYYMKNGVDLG", "method_in_brief": "as §1"}, "PUM1 PUF domain R4-NPG": {"biological_target": "PUM1 PUF domain R4-NPG (Homo sapiens, UniProt Q14671 828-1176, H972P;Q975G)", "sequence (Q14671 828-1176 H972P/Q975G)": "as the sequence (Q14671 828-1176 N971A/H972R/Q975G) above, with A144N, R145P counted along it", "method_in_brief": "as §1"}, "PUM1 PUF domain R8-VYF": {"biological_target": "PUM1 PUF domain R8-VYF (Homo sapiens, UniProt Q14671 828-1176, N1122V;Q1126F)", "method_in_brief": "as §1"}, "PUM1 PUF domain R4-RNY": {"biological_target": "PUM1 PUF domain R4-RNY (Homo sapiens, UniProt Q14671 828-1176, N971R;H972N;Q975Y)", "method_in_brief": "as §1"}, "PUM1 PUF domain R4-SWP": {"biological_target": "PUM1 PUF domain R4-SWP (Homo sapiens, UniProt Q14671 828-1176, N971S;H972W;Q975P)", "method_in_brief": "as §1"}, "PUM1 PUF domain R4-SRE": {"biological_target": "PUM1 PUF domain R4-SRE (Homo sapiens, UniProt Q14671 828-1176, N971S;H972R;Q975E)", "method_in_brief": "as §1"}, "PUM1 PUF domain R6-NFT": {"biological_target": "T1, PUM1 PUF domain R6-NFT (Homo sapiens, UniProt Q14671 828-1176, Y1044F;Q1047T)", "T1 sequence": "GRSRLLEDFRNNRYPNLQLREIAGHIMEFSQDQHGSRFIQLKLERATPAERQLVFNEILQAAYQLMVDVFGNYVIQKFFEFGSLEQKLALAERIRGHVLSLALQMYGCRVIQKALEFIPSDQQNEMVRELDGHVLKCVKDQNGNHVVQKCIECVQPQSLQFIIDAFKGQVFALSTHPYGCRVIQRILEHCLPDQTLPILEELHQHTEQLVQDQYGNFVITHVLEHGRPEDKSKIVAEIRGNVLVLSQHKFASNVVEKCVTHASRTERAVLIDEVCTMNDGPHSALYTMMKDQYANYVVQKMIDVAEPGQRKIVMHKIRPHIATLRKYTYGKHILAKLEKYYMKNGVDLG", "method_in_brief": "as §1"}, "PUM1 PUF domain R3-ESL": {"biological_target": "PUM1 PUF domain R3-ESL (Homo sapiens, UniProt Q14671 828-1176, C935E;R936S;Q939L)", "method_in_brief": "as §1"}}, "data": [{"sequence": "GGCUAGAACUAGUGGAUCCCCCGGCGCCCGGCGGCUCGAGCCCGGGUAAGUGUUAAUAGUCUGCAUGCCGCCGGGCGCCAUGCCUGCAGGUCGACUCUAGAAAACAUG", "values": [{"measurement": "binding signal", "setting": "PUM1 PUF domain R5-MHA", "result": "4.69 log2 enrichment (interaction score)"}, {"measurement": "binding signal", "setting": "PUM1 PUF domain R5-QCS", "result": "0.61 log2 enrichment (interaction score)"}]}, {"sequence": "GGCUAGAACUAGUGGAUCCCCCGGCGCCCGGCGGCUCGAGCCCGGGUAAGUGUAAGUAGUCUGCAUGCCGCCGGGCGCCAUGCCUGCAGGUCGACUCUAGAAAACAUG", "values": [{"measurement": "binding signal", "setting": "PUM1 PUF domain R3-EYS", "result": "4.44 log2 enrichment (interaction score)"}]}, {"sequence": "GGCUAGAACUAGUGGAUCCCCCGGCGCCCGGCGGCUCGAGCCCGGGUAAGUGUAAAUGGUCUGCAUGCCGCCGGGCGCCAUGCCUGCAGGUCGACUCUAGAAAACAUG", "values": [{"measurement": "binding signal", "setting": "PUM1 PUF domain R1-ARR", "result": "0.69 log2 enrichment (interaction score)"}]}, {"sequence": "GGCUAGAACUAGUGGAUCCCCCGGCGCCCGGCGGCUCGAGCCCGGGUAAGUAUAAAUAGUCUGCAUGCCGCCGGGCGCCAUGCCUGCAGGUCGACUCUAGAAAACAUG", "values": [{"measurement": "binding signal", "setting": "PUM1 PUF domain R7-KFY", "result": "2.56 log2 enrichment (interaction score)"}]}, {"sequence": "GGCUAGAACUAGUGGAUCCCCCGGCGCCCGGCGGCUCGAGCCCGGGUAAGUGUACAUAGUCUGCAUGCCGCCGGGCGCCAUGCCUGCAGGUCGACUCUAGAAAACAUG", "values": [{"measurement": "binding signal", "setting": "PUM1 PUF domain R4-GWW", "result": "0.85 log2 enrichment (interaction score)"}, {"measurement": "binding signal", "setting": "PUM1 PUF domain R4-CYP", "result": "6.17 log2 enrichment (interaction score)"}, {"measurement": "binding signal", "setting": "PUM1 PUF domain R4-SNR", "result": "2.06 log2 enrichment (interaction score)"}, {"measurement": "binding signal", "setting": "PUM1 PUF domain R4-RMR", "result": "2.94 log2 enrichment (interaction score)"}, {"measurement": "binding signal", "setting": "PUM1 PUF domain R4-ARG", "result": "1.86 log2 enrichment (interaction score)"}, {"measurement": "binding signal", "setting": "PUM1 PUF domain R4-NPG", "result": "1.42 log2 enrichment (interaction score)"}]}, {"sequence": "GGCUAGAACUAGUGGAUCCCCCGGCGCCCGGCGGCUCGAGCCCGGGUAAGCGUAAAUAGUCUGCAUGCCGCCGGGCGCCAUGCCUGCAGGUCGACUCUAGAAAACAUG", "values": [{"measurement": "binding signal", "setting": "PUM1 PUF domain R8-VYF", "result": "2.73 log2 enrichment (interaction score)"}]}, {"sequence": "GGCUAGAACUAGUGGAUCCCCCGGCGCCCGGCGGCUCGAGCCCGGGUAAGUGUAAAUAGUCUGCAUGCCGCCGGGCGCCAUGCCUGCAGGUCGACUCUAGAAAACAUG", "values": [{"measurement": "binding signal", "setting": "PUM1 PUF domain R4-GWW", "result": "3.18 log2 enrichment (interaction score)"}, {"measurement": "binding signal", "setting": "PUM1 PUF domain R4-CYP", "result": "5.36 log2 enrichment (interaction score)"}, {"measurement": "binding signal", "setting": "PUM1 PUF domain R4-RNY", "result": "3.7 log2 enrichment (interaction score)"}, {"measurement": "binding signal", "setting": "PUM1 PUF domain R4-SWP", "result": "5.57 log2 enrichment (interaction score)"}, {"measurement": "binding signal", "setting": "PUM1 PUF domain R4-SRE", "result": "3.49 log2 enrichment (interaction score)"}, {"measurement": "binding signal", "setting": "PUM1 PUF domain R4-ARG", "result": "4.57 log2 enrichment (interaction score)"}, {"measurement": "binding signal", "setting": "PUM1 PUF domain R6-NFT", "result": "4.45 log2 enrichment (interaction score)"}, {"measurement": "binding signal", "setting": "PUM1 PUF domain R3-ESL", "result": "2.59 log2 enrichment (interaction score)"}, {"measurement": "binding signal", "setting": "PUM1 PUF domain R8-VYF", "result": "2.23 log2 enrichment (interaction score)"}, {"measurement": "binding signal", "setting": "PUM1 PUF domain R4-NPG", "result": "2.63 log2 enrichment (interaction score)"}]}]}
